Gli-Sufu block = blocks Gli-Sufu signaling in a luciferase reporter; Sufu-KO-LIGHT fibroblasts, Gli luciferase reporter luminescence; inhibition, % at 5 µM; 340,000 compounds, 0.74% hits; AID 588413;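 active = inhibition above about 55%, limit read from the data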;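 note: 0% = DMSO-treated cells and 100% = wells with medium but no cells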
COUP-TFII inh = inhibitors of human COUP-TFII (NR2F2); P24468; HEK293T NGFI-A luciferase reporter, luminescence; 370,000 compounds, 0.7% hits; inhibition, % at 8.6 µM;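 active = inhibition above a per-plate cutoff, mean inhibition of test wells between control levels plus 3 SD, cut at about 38% in these data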;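 note: cells cotransfected with COUP-TFII expression vector driving the NGFI-A reporter; 0% = median of COUP-TF2 test wells and 100% = reporter-only cells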
NCOA1 inh = inhibitors of human steroid receptor coactivator 1 (SRC1); Q15788; HEK293 GAL4-SRC1 luciferase reporter, luminescence; inhibition, % at 3.6 µM; 360,000 compounds, 0.12% hits; AID 588354;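 active = inhibition above the campaign mean plus 3 SD, with each screening campaign given its own cutoff, cut at about 60% in these data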;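 note: 0% = DMSO treated cells and 100% = gossypol at 36 µM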
LRH-1 inv ag = suppresses constitutive activity of human LRH-1. HEK293T StAR-luciferase reporter, LRH-1 transfected, 24 h. inhibition, % at 3.6 µM. 360,000 compounds, 0.13% hits. AID 602396;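 active = inhibition above the mean inhibition of all tested compounds plus 3 SD, cut at about 73% in these data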;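 note: 0% = DMSO wells and 100% = reporter-only cells lacking LRH-1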
Target sequence (O00482 whole entry, looked up): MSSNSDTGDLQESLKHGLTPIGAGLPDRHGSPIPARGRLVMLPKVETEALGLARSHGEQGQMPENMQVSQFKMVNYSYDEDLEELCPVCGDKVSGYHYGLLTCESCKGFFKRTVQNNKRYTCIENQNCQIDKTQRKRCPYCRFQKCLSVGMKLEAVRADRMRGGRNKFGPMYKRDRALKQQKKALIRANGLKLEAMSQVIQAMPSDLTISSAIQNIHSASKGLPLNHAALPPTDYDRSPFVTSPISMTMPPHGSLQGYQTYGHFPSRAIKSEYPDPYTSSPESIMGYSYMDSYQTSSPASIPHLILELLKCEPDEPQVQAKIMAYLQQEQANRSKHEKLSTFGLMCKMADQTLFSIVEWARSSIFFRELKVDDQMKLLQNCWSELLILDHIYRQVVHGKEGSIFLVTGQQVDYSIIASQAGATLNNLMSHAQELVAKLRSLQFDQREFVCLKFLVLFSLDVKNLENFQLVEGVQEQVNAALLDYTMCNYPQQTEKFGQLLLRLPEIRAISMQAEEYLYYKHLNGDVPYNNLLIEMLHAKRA
SRC2 inh = inhibits human steroid receptor coactivator 2; Q15596; 370,000 compounds, 0.17% hits; HEK293 GAL4-SRC2 luciferase reporter, luminescence; inhibition, % at 9 µM;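 active = inhibition above the mean inhibition of all tested compounds plus 3 SD, set per campaign, cut at about 52% in these data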;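 note: 0% = DMSO treated cells and 100% = cells given Gossypol at 36 µM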
SRC3 inh = inhibits human SRC3 coactivator; HEK293 GAL4-SRC3 luciferase reporter, luminescence; inhibition, % at 3.6 µM; 360,000 compounds, 0.17% hits;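 active = inhibition above a per-campaign cutoff, the mean of all compounds plus 3 SD, cut at about 60% in these data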;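 note: 0% = DMSO-treated cells and 100% = gossypol-treated cells at 36 µM; higher means less SRC3-driven luciferase light from the GAL4 reporter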
Gli-Sufu confirm = confirmation of Gli-SUFU pathway antagonists; shares compounds with Gli-Sufu block; Sufu-KO-LIGHT cells, Gli luciferase reporter, luminescence; inhibition, % at 5 µM; 2,500 compounds, 40% hits;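 active = mean inhibition at 5 µM reaching about 45%, limit read from the data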;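 note: plate controls were DMSO-treated cells for no effect and wells lacking cells for full effect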
Gli cytotox = cytotoxic in Gli-SUFU antagonist counter-screen; 2,500 compounds, 32% hits; shares compounds with Gli-Sufu block; cytotoxicity, % at 5 µM; Sufu-KO-LIGHT cells cytotoxicity, ATP luminescence; AID 651994;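 active = mean cytotoxicity at 5 µM above about 25%, limit read from the data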;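 note: cells exposed to compound overnight for roughly 16 to 18 hours; plate controls were DMSO wells with cells for no effect and medium without cells for full effect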
Wnt3a counter = inhibits Wnt3a reporter, counter-screen for Gli-SUFU antagonists; shares compounds with Gli-Sufu block; Wnt-LIGHT cells, Wnt3a-driven luciferase reporter, luminescence; inhibition, % at 6.25 µM; 2,500 compounds, 20% hits;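 active = mean inhibition above about 25%, limit read from the data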
* hit, by the source's call; nt = not tested or not shown. Sampled rows, rich in hits. Any-hit rate of the full collection: about 1.3%.

SMILES	Gli-Sufu block	COUP-TFII inh	NCOA1 inh	LRH-1 inv ag	SRC2 inh	SRC3 inh	Gli-Sufu confirm	Gli cytotox	Wnt3a counter
CCN1CC2=C(OC(N)=C(C#N)C2c2cccs2)/C(=C\c2cccs2)C1 (centres undefined)	77*	18	0	22	-18	15	22	8	-33
COc1ccc(O)c(/C=N/Nc2nc3ccccc3[nH]2)c1	6	-27	-14	-11	-34	13	nt	nt	nt
O=C(O)c1cc(-c2ccco2)nc2ccccc12	-5	-16	1	17	-22	4	nt	nt	nt
CC(C)(C)C(=O)/C(=C/c1ccncc1)n1cncn1	22	26	54	52	72*	63*	nt	nt	nt
Cc1ccccc1-c1cc(C(=O)Nc2sc(C)c(C)c2C(N)=O)c2ccccc2n1	9	15	5	38	-1	-5	nt	nt	nt
COc1ccc(CNc2nn3c(-c4cccc(C(=O)N(C)C)c4)cnc3s2)cc1	nt	19	39	0	23	49	nt	nt	nt
CC(C)[C@H](NC(=O)CC1CCCC1)C(=O)N1CCC[C@H]1C(=O)NCc1ccccc1	nt	-7	nt	nt	-13	nt	nt	nt	nt
C=CCNC(=O)NCC1CCN(Cc2ccc(OC)cc2)CC1	nt	12	nt	nt	-14	nt	nt	nt	nt
O=C(CSc1ncccc1-c1nc2ccccc2[nH]1)NCc1ccco1	58*	-9	3	-16	-19	3	28	27*	6
O=C1c2cccnc2C(=O)N1CO	4	1	0	1	-36	13	nt	nt	nt
COc1ccc(-c2cc(C(=O)N3CCCCCC3)c3ccccc3n2)cc1	50	-6	-24	-19	2	-53	16	22	-11
Cc1cc(-c2ccccc2)cc(-c2ccccc2)[n+]1C	65*	17	2	12	16	-9	70*	27*	20
O=C(c1cc(-c2ccco2)nc2ccccc12)N1CCN(c2ccc(F)cc2)CC1	64*	-2	-16	-8	13	-38	21	34*	-42
COC(=O)c1c(C)oc2ccc(N(C(=O)c3ccncc3)S(=O)(=O)c3ccc(C)cc3C)cc12	61*	32	30	35	14	37	49*	27*	36*
CC(C)=CCN1CCN(Cc2cccn2-c2ncccn2)CC1CCO (centres undefined)	51	5	1	-23	-2	2	18	5	-38
O=C(O)c1ccc2nc(-c3ccccc3)sc2c1	-57	-8	-39	-31	25	-4	nt	nt	nt
CCOC(=O)[C@@]12CCCC3=C1N(CCC3)C(=O)[C@H]2CC(=O)NCc1cccc2ccccc12	nt	-17	nt	nt	-20	nt	nt	nt	nt
O=C(N/N=C/c1cc(Cl)ccc1O)c1ccc(Br)cc1	76*	-14	28	8	8	66*	59*	29*	58*
Cc1ccc(OCCOC(=O)c2cc(S(=O)(=O)N3CCCCC3)ccc2N2CCOCC2)cc1	55*	14	3	6	6	0	65*	28*	3
CCCCNS(=O)(=O)/C=C/c1ccc(F)cc1CNC(=O)OC(C)(C)C	nt	20	nt	nt	-3	nt	nt	nt	nt
C=CCOC(=O)c1[nH]c2c(c1C)C(=O)CC(c1cc(OC)c(OC)c(OC)c1)C2 (centres undefined)	51	nt	19	39	nt	26	61*	16	25
O=C(Nc1cccc(F)c1)O[C@@H]1CC[C@@]23CCCN2C(=O)CCC[C@H]3C1	nt	-18	nt	nt	nt	nt	nt	nt	nt
CNC(=S)N/N=C(\C)c1ccc(N2CCOCC2)cc1	68*	-6	-17	-29	-22	-10	-18	7	-68
O=C(Cn1ccc(C(F)(F)F)n1)N/N=C/c1ccc2c(c1)OCO2	58*	6	-15	-3	-24	-15	9	21	-68
COc1ccc(NC(=O)c2oc3ccccc3c2NC(=O)c2ccco2)c(OC)c1	54	23	1	-13	-10	7	33	43*	1
SMILES	Gli-Sufu block	COUP-TFII inh	NCOA1 inh	LRH-1 inv ag	SRC2 inh	SRC3 inh	Gli-Sufu confirm	Gli cytotox	Wnt3a counter
CCOc1ccc(-n2c(SCC(=O)Nc3ccc(S(=O)(=O)Nc4nccs4)cc3)nnc2-c2ccccc2)cc1	nt	14	nt	nt	-4	nt	nt	nt	nt
CC(C)N(C(=S)Nc1cccc(S(=O)(=O)N(C)C)c1)c1ccccc1	55	5	-10	7	-9	27	12	1	-27
O=c1nc(N/N=C/c2ccccn2)cn[nH]1	67*	-61	1	-48	-7	1	71*	33*	78*
N#CCC[C@H]1CC[C@]2(CCCN(C(=O)c3ccc4ccccc4n3)C2)O1	nt	7	nt	nt	4	nt	nt	nt	nt
O=C(NC(=S)Nc1ccccc1O)c1cccnc1	82*	1	-1	-35	-24	-6	17	-11	-8
CCCCN1CN2CCc3ccccc3C2CS1(=O)=O (centres undefined)	nt	-68	nt	nt	-10	nt	nt	nt	nt
COC(=O)[C@]12C[C@H](CC(=O)N3CCN(C(=O)c4ccco4)CC3)C(=O)N(CCC3=CCCCC3)C1=C[C@H](C1CCCC1)O[C@@H]2C	nt	7	nt	nt	12	nt	nt	nt	nt
CC(C)NS(=O)(=O)c1ccc2c(c1)oc(=O)n2C	57*	15	-4	3	-15	10	10	2	-10
CCOC(=O)C1(CCOc2ccccc2)CCN(Cc2ccc(OC)c(COC)c2)CC1	57*	24	12	18	13	25	21	16	-11
Cc1nc(OCc2ccccc2)c2ccccc2n1	12	7	9	7	-14	2	nt	nt	nt
Cn1nc(CC(=O)NCc2ccc(C(F)(F)F)cc2)c2ccccc2c1=O	55*	23	-8	11	-4	21	52*	25*	17
OC(CN1CCN(c2cccc(Cl)c2)CC1)c1ccc(F)cc1 (centres undefined)	69*	9	4	23	11	-20	21	14	-53
Cc1cc(C=C2C(=O)c3ccccc3C2=O)c(C)n1-c1ccc(C(=O)O)cc1	7	7	3	12	-14	-6	nt	nt	nt
COc1ccc(N=Nc2ccc(N)nc2N)cc1	-117	-44	-111	-137	-64	-105	nt	nt	nt
O=Cc1cn(-c2ccccc2)nc1-c1cccnc1	54	-26	4	4	30	-4	21	12	5
